This is part of a sample that, as a whole, favours compounds with a hit. Of some 83,000 tested, about 20% had one in any assay.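 In brief: 96-well plates, 48 h treatment, single concentration, percent growth endpoint.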 Unmarked numbers belong to inactive results. The source made the active and inactive calls. How the source made its calls: active means growth percent below 10; inactive means the rest.
Each compound was assayed on CAKI-1 renal (assay: NCI-60 one-dose screen, 48 h (100 = growth as untreated, 0 = no growth, -100 = all killed)). Details: 10 µM unless noted.
With COc1ccc(Nc2ncnc3c2sc2nc(C)cc(C)c23)cc1 the growth was 99.2%. Work on CCOc1cccc(/C=N/NC(=O)c2ccc(Nc3ccnc(C(F)(F)F)c3)cc2)c1O yielded a growth of 13.8%. CN(C)CCOc1nc2c3ccncc3cc(-c3cccc(Cl)c3)c2c2cnccc12 showed a growth of 29.6%.

The compounds below were run on A498 renal in the same assay as above. Details: 10 µM unless noted.
Compound COc1ccc(C2CC(c3ccc(Nc4ccnc5cc(Cl)ccc45)cc3)=NN2c2ccccc2)cc1 (centres undefined) has a growth of 49.7%. CCCCc1n(Cc2ccc3ccccc3n2)cc[n+]1Cc1ccc2ccccc2n1 was tested, and the growth was 7.39% (active). O=C(/C=C/c1cn(-c2ccccc2)nc1-c1cccc(Nc2ccnc3cc(Cl)ccc23)c1)c1ccc2c(c1)OCO2 showed a growth of 92.3%. NC(=O)c1noc(C(=O)c2ccccc2)c1N gave a growth of 72%. COc1ccc(/C=C(/C(=O)N2CCN(c3ccccc3)CC2)c2cc(OC)c(OC)c(OC)c2)cc1O was tested, and the growth was -3.6% (active). Fc1ccc(-c2ccnc3nc(-c4ccncc4)nn23)cc1 gave a growth of 83.8%. In the case of O=C1CC2(O)CSc3nc(=O)cc(n32)N1 (centres undefined), the growth is reported as 104%. CCOC(=O)C1=C(C)NC(SCc2nnc(-c3ccc(Cl)cc3)o2)=NC1c1ccc(Br)cc1 (centres undefined) gave a growth of 73.2%. CN(C)CCOc1nc2c3cccnc3cc(-c3cccc(Cl)c3)c2c2ncccc12 showed a growth of 43.7%. For Nc1ncnc2c1N=C(c1ccc(F)cc1)CC(c1sc(Cl)nc1Cl)N2 (centres undefined), the growth was 68.9%. With O=C1/C(=C\c2cccn2Cc2ccc(Cl)cc2)c2ccccc2N1c1c(Cl)cccc1Cl the growth was 98%. CCOC(CN1CCN(CC(C)C(=O)c2ccccc2)CC1)c1ccccc1 (centres undefined) was tested, and the growth was 97.1%. COc1ccc(/C(=C\c2cc(OC)c(OC)c(OC)c2)C(=O)N2CCNCC2)cc1 was tested, and the growth was 85.6%. With COc1ccc2[nH]c(C(=O)OCc3ccc4cccc(O)c4n3)cc2c1 the growth was 36.5%. O=C(CCc1nc2sc3c(c2c(=O)[nH]1)CCC3)NCc1cn(-c2ccccc2)nc1-c1ccccc1 gave a growth of 66.4%. With COc1ccc(-c2nc(-c3ccccc3OCc3ccccc3OC)nc(C)c2C(C)=O)cc1 the growth was 79.1%. For [Ag].[Ag].[NH-]S(=O)(=O)c1ccc(N=Nc2cc(N=Nc3ccc(S([NH-])(=O)=O)cc3)c3c(NC(=O)C(Cl)Cl)cccc3c2OC(=O)C(Cl)Cl)cc1.[c-]1nccs1.[c-]1nccs1, the growth was 101%. For COc1cc(C2CC(c3cccc(Nc4ccnc5cc(Cl)ccc45)c3)=NN2c2ccccc2)cc(OC)c1OC (centres undefined), the growth was 73.3%. CCCCCCCCCCCCCCCc1cc(O)ccc1[N+](=O)[O-] was tested, and the growth was 98%. For Cc1ccc(C2CC(c3cccs3)=NN2c2ccc(S(N)(=O)=O)cc2)s1 (centres undefined), the growth was 89.9%. For Nc1nc(N)c2c(n1)NC(c1sc(Cl)nc1Cl)CC(c1ccccc1)=N2 (centres undefined), the growth was 19.7%. For C=CCn1c(C)nc2cc(Nc3nc(N4CCCC4)nc4nc[nH]c34)ccc21, the growth was 1.35% (active). In the case of CCSc1ccc([C@@H]2[C@@H](O)C(=O)N2c2cc(OC)c(OC)c(OC)c2)cc1, the growth is reported as -10.6% (active). Work on Cc1cc(C)c2c(n1)sc1c(Nc3ccc(OCc4ccccc4)cc3)ncnc12 yielded a growth of 78.3%. CCN(CC)C(Cl)=Nc1ccc(Cl)cc1 showed a growth of 99.6%. In the case of Cc1nc2ccc(Nc3nc(N4CCOCC4)nc(N4CCN(C)CC4)n3)cc2n1Cc1ccccc1, the growth is reported as 40.6%. Work on CC(=O)c1c(C)nc(-c2cc(C)cc(Cl)c2)nc1-c1cccc(Oc2ccccc2)c1 yielded a growth of 41.3%. CCOC(=O)C1=C(C)NC(SCc2nnc(-c3ccc(Cl)cc3)o2)=NC1c1ccc(Cl)cc1 (centres undefined) was tested, and the growth was 80.7%. For Cc1cc(C)c2c(NC(=O)Nc3ccc(Cl)c(Cl)c3)n[nH]c2n1, the growth was 101%. For Brc1ccccc1Cn1c(-c2cncs2)nc2ccccc21, the growth was 71.6%. Work on CC(C)(C)c1ccc(Cn2c(-c3nonc3N)nc3ccccc32)cc1 yielded a growth of 80.1%. For COc1ccc(Nc2ncnc3c2sc2nc(C)cc(C)c23)cc1, the growth was 91%. Work on CCCc1n(Cc2ccc3ccccc3n2)cc[n+]1Cc1ccc2ccccc2n1 yielded a growth of 35.4%. With O=c1[nH]cnc2nc[nH]c12 the growth was 87.9%. With CCOc1cccc(/C=N/NC(=O)c2ccc(Nc3ccnc(C(F)(F)F)c3)cc2)c1O the growth was -2.13% (active). CN(C)CCOc1nc2c3ccncc3cc(-c3cccc(Cl)c3)c2c2cnccc12 gave a growth of 35.5%.
